The assay has as its system Plasmodium falciparum. In words: GSK_TCMDC: Inhibition of Plasmodium falciparum Dd2 in whole red blood cells, using parasite LDH activity as an index of growth. Test compounds present at 2uM. The assay is classed as functional.
In turn, `CN1CCC(NCc2cccc(-c3ccc(S(=O)(=O)NCCN4CCCC4)c(F)c3)c2)CC1.O=C(O)C(F)(F)F` yielded an Inhibition of 0%.
Compound `O=C(Nc1cccc(CN2CCCN(Cc3ccsc3)CC2)c1)c1ccc(-c2ccccc2)cc1.O=C(O)C(F)(F)F` gave an Inhibition of 11%.
`Cc1cccc2nc(C3CCN(CC4CCN(C(=O)/C=C/c5ccc(Cl)c(Cl)c5)CC4)CC3)[nH]c12`: the Inhibition was 79%.
The value for `COc1ccc(/C=C/C(=O)N2CCc3cc4nccc(N5CCN6CCC[C@H]6C5)c4cc32)cc1` was 98%; that for `CN(C)CCNCc1ccc(-c2ccc3c(Nc4ccc(Cl)cc4F)ccnc3c2)o1` was 100%.
Turning to `Cc1nc(C)c(C2CCC(c3ccc(Cl)cc3)CC2)c(O)c1Cl` (stereo not given), the Inhibition was determined as 97%.
For `Fc1ccc(C=NNc2nc3ccccc3[nH]2)cc1`, the Inhibition was 58%.
The value for `Cc1cnc(NCC2CCCCC2)nc1N[C@@H](CO)C(=O)Nc1ccccc1.O=C(O)C(F)(F)F` was 56%.
The value for `CCSc1nnc(C2CCCN(CC(=O)Nc3cc(C(F)(F)F)ccc3Cl)C2)n1CC` (stereo not given) was 96%; that for `COc1ccc(-n2ccnc2SCC(=O)Nc2cc(C)ccc2C)c(OC)c1` was 93%.
`CN=C(NC)c1cccc(NC(=O)C=Cc2ccc(C=CC(=O)Nc3cccc(C(=NC)NC)c3)cc2)c1.Cl`: the Inhibition is recorded as 99%.
`Cl.N#Cc1ccc2c(c1)CN(CCC1CCC(NC(=O)c3cc4cc(OC(F)(F)F)ccc4[nH]3)CC1)CC2` (stereo not given) came in with an Inhibition of 19%.
As to `Cl.c1ccc(COc2ccc(Nc3ncnc4cnc(-c5ccc(CN6CCCCC6)o5)cc34)cc2)cc1`, the Inhibition is listed as 13%.
In the case of `CCOC(=O)c1nc(-c2cccnc2)[nH]c1NC(=S)NCc1ccccc1` it was 100%.
With `COc1ccc(CN(C)CCCc2ccc(NC(=O)c3cccc4c(=O)c5cccc(F)c5[nH]c34)cc2)cc1OC`, the Inhibition was found to be 94%.
In the case of `CS(=O)(=O)N(c1cccc(F)c1)c1cc(C(=O)N[C@@H](Cc2ccccc2)[C@H](O)CNCc2cccc(C(F)(F)F)c2)cc(N2CCCC2=O)c1.O=CO` it was 92%.
In the case of `CC(C)C[C@@H](NC(=O)OC(C)(C)C)C(=O)Nc1ccc(Cc2ccc(NC(=O)[C@@H](CC(C)C)NC(=O)OC(C)(C)C)cc2)cc1` it was 96%.
The value for `N#Cc1cccc(-c2cnc(N)c(-c3nc4cc(S(N)(=O)=O)ccc4[nH]3)c2)c1` was 99%; that for `O=C(/C=C/c1ccc(Cl)c(Cl)c1)NCCCCCCN1CCN(C(=O)Nc2ccc(Cl)c(Cl)c2)CC1` was 0%; that for `CCCc1ccc(C(=O)N2C(c3nccs3)C(C(N)=O)CC2(CC(C)C)C(=O)O)cc1` (stereo not given) was 80%.
Consider `COC(=O)Nc1nc2cc3c(cc2s1)OCCO3`, for which the Inhibition is on record as 0%.
In the case of `Cc1nc(N)nc(N)c1OCc1cccc2ccccc12.Cl` it was 11%.
For `CCCNc1nc(Nc2ccccc2C)nc2ccccc12`, the Inhibition is reported as 64%.
The value for `COc1cc2nc(N3CCC(CNC(=O)c4cc5ccccc5s4)CC3)nc(N)c2cc1OC` was 100%; that for `C=CCn1c(Sc2ccc(C#N)c([N+](=O)[O-])c2)nnc1-c1cccc(Cl)c1` was 54%; that for `COc1ccc(OCC(=O)Nc2nc(-c3ccc(OC)cc3)c(C)s2)cc1` was 87%.
In the case of `CC(=O)Nc1ccc(CCNC(C)Cc2ccc(C(=O)Nc3ccc(CC(C)NCCc4cccc(Cl)c4)cc3)cc2)cc1.Cl` (stereo not given) it was 84%; in that of `COc1cc2nc(Nc3ccc4c(cnn4Cc4ccccc4)c3)nc(Nc3ccc4c(cnn4Cc4ccccc4)c3)c2cc1OC`, 100%; in that of `CCC(C)NS(=O)(=O)c1ccc2nc(Nc3ccc(C)c(Cl)c3)n(C3CCCCC3)c2c1` (stereo not given), 98%.
In the case of `CC1(C)NC(N)=NC(=N)N1OCOc1ccc(Cl)cc1.Cl` it was 96%; in that of `CN(C)CCn1c(=N)n(CC(O)c2ccc(Cl)c(Cl)c2)c2ccccc21.Cl` (stereo not given), 6%; in that of `COc1cccc(-n2ncc3c(N/N=C/c4ccc(CN(C)CCN(C)C)cc4)ncnc32)c1`, 91%.
Compound `CC[C@H](C)CNC(=O)c1ccnc(-c2ccc(CN3CCC(N4CCCC4)CC3)cc2)c1.O=C(O)C(F)(F)F` had an Inhibition of 84%.
The value for `CC(C)(CNCc1cc(Cl)cc(Cl)c1)c1nc(-c2ccnc(N)n2)c(-c2ccc(Cl)c(O)c2)[nH]1.Cl` was 2%; that for `O=C(/C=C/c1ccc(Cl)c(Cl)c1)N1CCC(CN2CCC(Cc3c[nH]c4ccccc34)CC2)CC1` was 13%.
The value for `Cc1cccc2nc(-c3ccc(-c4cccc(NC(=O)C(C)CN(C)C)c4)cc3)[nH]c12` (stereo not given) was 61%.
In the case of `COc1ccc2ncc(F)c([C@H](O)CN3CCC(NCc4ccc5c(c4)OCCO5)CC3)c2c1.Cl` it was 99%; in that of `COc1ccc(NC2=C(c3ccccc3)C(=O)c3ccccc32)cn1`, 84%; in that of `Cc1cc(N[C@@H](CC(C)C)C(=O)NCc2cccs2)nc(NCCc2ccc(F)cc2)n1.O=C(O)C(F)(F)F`, 59%.
As for `Cc1cc(N[C@@H](Cc2ccccc2)C(=O)NC2CCCC2)nc(NCc2ccccc2C)n1.O=C(O)C(F)(F)F`, the Inhibition came to 20%.

Broadly, the Inhibition is the relative decrease from the control value, in per cent. High values mean strong suppression, low ones little suppression.

The values above are taken from ChEMBL document CHEMBL1157539, “Thousands of chemical starting points for antimalarial lead identification” (Nature, 2010).
